CD11b adhes enh = increases human CD11b/CD18 adhesion to fibrinogen; hit rate 0.07% among 93,000; P05107+P11215; AID 1499; K562 CD11b/CD18 adhesion to fibrinogen, ATPlite luminescence; activation, % at 10 µM;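 active = 10 µM primary screen giving 50% or more activity, confirmed by 40% or more on retest at that dose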
GALR2 agonist = activates the human galanin receptor 2; GALR2-expressing cells, agonist activation read-out; hit rate 0.48% among 140,000; O43603; activation, % (test concentration not listed); in the data active = activation above about 5%, passing the limit was not always enough
Target sequence (O43603 whole entry, looked up): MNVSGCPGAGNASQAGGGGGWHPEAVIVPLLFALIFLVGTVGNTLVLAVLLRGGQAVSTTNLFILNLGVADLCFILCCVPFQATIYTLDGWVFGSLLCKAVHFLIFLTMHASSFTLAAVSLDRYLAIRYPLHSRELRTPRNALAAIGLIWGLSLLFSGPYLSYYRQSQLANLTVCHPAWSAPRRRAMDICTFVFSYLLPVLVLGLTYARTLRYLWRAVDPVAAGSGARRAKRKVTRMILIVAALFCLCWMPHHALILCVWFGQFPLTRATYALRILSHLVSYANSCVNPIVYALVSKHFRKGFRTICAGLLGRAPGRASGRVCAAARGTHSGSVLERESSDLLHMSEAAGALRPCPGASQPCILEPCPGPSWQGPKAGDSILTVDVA
GALR2 antag = GALR2 (human) receptor antagonism. O43603. GALR2-expressing cells, antagonist mode. inhibition, % at 4 µM. hit rate 0.39% among 140,000. AID 828; in the data active = inhibition above about 27%;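 note: cells stimulated with galanin 1-16 at roughly its EC80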
CD11b adhes inh = inhibitors of human CD11b/CD18 binding to fibrinogen; hit rate 0.54% among 93,000; P05107+P11215; inhibition, % at 10 µM; K562 CD11b/CD18 adhesion to fibrinogen, ATPlite luminescence; Mn2+ added to activate the integrin; AID 1497;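 active = primary inhibition of 50% or more at 10 µM, then 40% or more on retest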
S1P2 antag = blocks the human S1P2 receptor; O95136; cell-based S1P2 antagonist assay, inhibition at 5 uM; inhibition, % at 5 µM; hit rate 0.21% among 97,000; AID 736; in the data active = inhibition above about 45%;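 note: CRE beta-lactamase reporter cells expressing human S1P2 stimulated with S1P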
Target sequence (O95136 whole entry, looked up): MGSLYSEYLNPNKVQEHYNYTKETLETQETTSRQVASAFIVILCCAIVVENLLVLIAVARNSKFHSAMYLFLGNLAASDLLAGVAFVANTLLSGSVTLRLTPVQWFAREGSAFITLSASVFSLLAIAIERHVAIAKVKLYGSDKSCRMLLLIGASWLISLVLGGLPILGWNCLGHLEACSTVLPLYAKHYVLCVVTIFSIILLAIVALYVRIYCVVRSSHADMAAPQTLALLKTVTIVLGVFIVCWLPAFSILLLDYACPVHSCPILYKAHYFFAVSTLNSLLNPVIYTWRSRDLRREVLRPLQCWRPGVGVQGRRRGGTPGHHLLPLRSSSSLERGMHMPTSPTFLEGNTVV
S1P2 ag = agonists of human S1P2 receptor; activation, % at 4.5 µM; hit rate 0.46% among 97,000; O95136; S1P2-expressing cell line, agonist reporter read-out; in the data active = activation above about 16%
Large screens that a line does not name were inactive. Rows were chosen to be rich in hits. Some 1.4% of all compounds tested hit in one or more screens of this group.

c1ccc(CNc2ncnc3ccccc23)cc1	CD11b adhes inh 66 (no result: S1P2 antag, S1P2 ag)
O=C(O)CCn1cc(/C=C\C(=O)c2ccc(Cl)cc2)c(-c2cccc(Br)c2)n1	CD11b adhes inh 53 (no result: S1P2 antag, S1P2 ag)
CC(C)(C)c1cc(NC(=O)c2ccc(OC3CCCC3)cc2)no1	none (no result: CD11b adhes enh, CD11b adhes inh, S1P2 antag, S1P2 ag)
O=C(O)Cc1ccc(C(=O)c2ccc(F)cc2)s1	none
CCc1cccc(Nc2cc(C)nc3ncnn23)c1	none (no result: CD11b adhes enh, CD11b adhes inh, S1P2 antag, S1P2 ag)
CCCSc1nc(N2CCOCC2)c2c(c1C#N)CC(C)(C)SC2	none
COc1cccc(S(=O)(=O)NCc2ccc(C(=O)Nc3ccc(Cl)cc3)cc2)c1	none (no result: S1P2 antag, S1P2 ag)
O=C(O)c1cccc(OCc2ccccc2Cl)c1	none
CC(=O)N(c1ccc(Br)cc1)C1C=CS(=O)(=O)C1 (stereo not drawn)	none
COc1cc2c(cc1OC)C1=C(C#N)CC/C(=N\S(=O)(=O)c3cccc(Cl)c3)N1CC2	S1P2 ag 49 (no result: CD11b adhes enh, CD11b adhes inh)
O=C(NCCCN1CCCC1=O)c1ccccc1NS(=O)(=O)c1ccc(Br)cc1	none
COc1ccc(/C=N/NC(=O)c2ccc(COc3ccccc3Cl)o2)cc1	none
Clc1ccc(OCc2nnnn2-c2ccccc2)cc1	none (no result: CD11b adhes enh, CD11b adhes inh, S1P2 antag, S1P2 ag)
C=CCn1c(N)cc(=O)nc1SCC(=O)Nc1ccccc1	S1P2 ag 80
Cc1cc(C)c(S(=O)(=O)/N=C2\C=CC(=O)C(Cl)=C2)c(C)c1	CD11b adhes inh 67
COc1ccc(NC(=O)C2CCCN2S(=O)(=O)c2cccc3cccnc23)c(OC)c1 (stereo not drawn)	none
CCOc1ccccc1NC(=O)CN(c1cc(C)cc(C)c1)S(=O)(=O)c1c(C)noc1C	none
O=C1c2oc3ccc(Br)cc3c(=O)c2C(c2cccnc2)N1Cc1ccco1 (stereo not drawn)	none (no result: GALR2 agonist, GALR2 antag, S1P2 antag, S1P2 ag)
O=C(/C=C/c1ccccc1)c1cc(Br)ccc(=O)c1O	CD11b adhes inh 88
COc1ccc(-c2nnc3c4ccccc4c(C)nn23)cc1S(=O)(=O)N1CCN(CCO)CC1	S1P2 ag 17 (no result: CD11b adhes enh, CD11b adhes inh)
Cc1cccc(NC(=S)NNc2ncc(C(F)(F)F)cc2Cl)c1	none (no result: CD11b adhes enh, CD11b adhes inh, S1P2 antag, S1P2 ag)
Cc1ccc(-c2nn3c(C)nnc3c3ccccc23)cc1S(=O)(=O)N1CCN(CCO)CC1	none
Cc1cc(C(=O)CN2C(=O)CCC2=O)c(C)n1Cc1ccccc1	S1P2 ag 150
COc1cccc(NC(=S)N2CCc3cc(OC)c(OC)cc3C2COc2ccc3c(C)cc(=O)oc3c2)c1 (stereo not drawn)	none (no result: CD11b adhes enh, CD11b adhes inh, S1P2 antag, S1P2 ag)
CC1CCc2nn(CC(=O)NCCN3CCCCC3C)cc2C1 (stereo not drawn)	none
Cc1nc(Cl)c(C(=O)NC(=O)NCc2ccccc2)c(C)c1Cl	none (no result: CD11b adhes enh, CD11b adhes inh, S1P2 antag, S1P2 ag)
CN(C)CC(C(=O)c1ccccc1)c1ccccc1 (stereo not drawn)	GALR2 antag 42 (no result: S1P2 antag, S1P2 ag)
COc1cccc2c(=O)c(C(=O)NCc3cccs3)c[nH]c12	none
COC(=O)c1c(-c2ccc(C)cc2)csc1NC(=O)Cc1ccc(OC)c(OC)c1	CD11b adhes inh 54
CCOC(=O)c1ccc(NC(=O)Nc2ccc(F)cc2)cc1	S1P2 ag 22
CCN(CC)S(=O)(=O)c1ccc(Oc2ccc(S(=O)(=O)N(CC)CC)cc2)cc1	S1P2 antag 72
O=C(Nc1ccccc1-c1nc2ccccc2s1)c1ccco1	none
CCn1c(C)nc2cc(C(=O)OC(C(F)(F)C(F)F)C(F)(F)C(F)F)ccc21	S1P2 antag 70
COc1ccc(C2Nc3ccccc3C(=O)N2c2ccc(F)cc2)cc1CSc1ccccn1 (stereo not drawn)	GALR2 agonist 6.4 (no result: S1P2 antag, S1P2 ag)
COc1cc2ncnc(NCc3ccccc3)c2cc1OC	none
CCOC(=O)COc1ccsc1C(=O)OC	none (no result: CD11b adhes enh, CD11b adhes inh)
Fc1ccc2[nH]c3c(N4CCN(c5ccccc5)CC4)ncnc3c2c1	none (no result: S1P2 antag, S1P2 ag)
COc1ccccc1C(=O)N1CCCN(C(=O)c2ccccc2OC)CC1	S1P2 ag 37
CS(=O)(=O)c1ccc2nc(NC(=O)Nc3cccc(Cl)c3)sc2c1	S1P2 antag 47 (no result: CD11b adhes enh, CD11b adhes inh)
C=CCn1c(SCC(=O)Nc2ccccc2)nc2scc(-c3cccs3)c2c1=O	none
O=C(Cn1c(NCCO)nc2ccccc21)c1ccc(Cl)cc1	none
N#Cc1nc(COc2ccc(F)cc2)oc1N1CCN(Cc2ccccc2)CC1	none (no result: CD11b adhes enh, CD11b adhes inh)
CCn1c2ccccc2c2cc(Nc3cc(C)nc4ncnn34)ccc21	GALR2 antag 34 (no result: S1P2 antag, S1P2 ag)
CC(=O)N1CCC(O)(c2cccc(C(F)(F)F)c2)CC1	none
COc1ccc(N2CCN(c3ncnc4c3[nH]c3ccccc34)CC2)cc1	S1P2 antag 63
O=C1NC(=S)SC1=C1CCCCCC1	CD11b adhes inh 59
OC1(c2cccc(C(F)(F)F)c2)CCN(c2ncnc3c2[nH]c2ccc(F)cc23)CC1	S1P2 antag 49
Cc1cc(=O)oc2cc3c(cc12)OCCN3	GALR2 agonist 10, S1P2 ag 46
Cc1ccc(C(=O)O/N=C(\N)c2ccc(Br)cc2)cc1C	none
CCCOc1ccc(Br)cc1CSC(=N)N	CD11b adhes inh 102 (no result: S1P2 antag, S1P2 ag)
COc1ccc(N2CCN(CCCNS(=O)(=O)c3ccc4c(c3)oc(=O)n4C)CC2)cc1	none
Cc1ccc(NC(=O)CN2C(=O)S/C(=C\c3cccn3-c3cccc(C(=O)O)c3)C2=O)c(C)c1	CD11b adhes enh 87
O=c1c(-c2nc3ccccc3s2)cccn1Cc1ccccc1	GALR2 agonist 31, S1P2 ag 63 (no result: CD11b adhes enh, CD11b adhes inh)
Cc1cc(Cl)c(S(=O)(=O)N2CCN(c3ccc(F)cc3)CC2)cc1OCC(N)=O	none
O=C(Nc1cccc(C(F)(F)F)c1)c1cnc2n(c1=O)CCS2	none
COc1cc(-c2nn3c(Cc4ccccc4)nnc3s2)cc(OC)c1OC	S1P2 ag 21
Cc1cc(N2CCN(c3ccccc3)CC2)n2nnnc2n1	none (no result: S1P2 antag, S1P2 ag)
O=C(NC1CCCC1)C(c1ccsc1)N(C(=O)Cc1cccs1)c1ccccc1 (stereo not drawn)	none
O=C(c1cc(NC(=O)C23CC4CC(CC(C4)C2)C3)cc(NC(=O)C23CC4CC(CC(C4)C2)C3)c1)N1CCCCC1	S1P2 antag 74 (no result: CD11b adhes enh, CD11b adhes inh)
COc1ccc(N(C)S(=O)(=O)c2cccc3cccnc23)c(OC)c1	CD11b adhes enh 54
CCOC(=O)N=S(=O)(Oc1ccc([N+](=O)[O-])cc1)c1ccccc1 (stereo not drawn)	none
COC(=O)c1ccc2c(c1)C(C)(C)C(/C=C/c1ccc(O)cc1)=[N+]2C	GALR2 agonist 6.8
CC1CC(C)CN(S(=O)(=O)c2ccc(C(=O)Nc3nnc(-c4cccs4)o3)cc2)C1 (stereo not drawn)	none
O=C(Nc1nnc(-c2cccs2)o1)c1cccc(C(F)(F)F)c1	CD11b adhes inh 72
CCOC(=O)C(C)Sc1nnc(NC(=O)c2ccc(C)c([N+](=O)[O-])c2)s1 (stereo not drawn)	CD11b adhes inh 66 (no result: S1P2 antag, S1P2 ag)
COC(=O)c1ccc2c(c1)C(C)(C)C(/C=C/c1ccc(OC)c(OC)c1OC)=[N+]2C	CD11b adhes inh 107, S1P2 antag 48
Cc1cc(C(=O)CN2C(=O)c3ccccc3C2=O)c(C)n1Cc1cccs1	S1P2 ag 27 (no result: CD11b adhes enh, CD11b adhes inh)
Cc1cc(Br)ccc1NC(=S)Nc1cccc([N+](=O)[O-])c1	CD11b adhes inh 99 (no result: S1P2 antag, S1P2 ag)
